Consider 8 compounds from PubChem BioAssay (NCI).

About 83,000 compounds went through this panel and 20% of them were active in at least one assay; those are over-represented in the sample as a whole.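 In brief: 96-well plates, 48 h treatment, single concentration, percent growth endpoint.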 Values without a mark were called inactive. The source made the active and inactive calls. How the source made its calls: active means growth percent below 10; inactive means the rest.

Among the test systems are SK-MEL-2 melanoma; EKVX NSCLC; UO-31 renal; TK-10 renal; ACHN renal; CAKI-1 renal; A498 renal; CCRF-CEM leukemia; MOLT-4 leukemia; SR leukemia; RPMI-8226 leukemia; OVCAR-8 ovarian; OVCAR-5 ovarian; OVCAR-4 ovarian; SK-OV-3 ovarian; IGROV1 ovarian; OVCAR-3 ovarian; HS 578T breast; NCI/ADR-RES ovarian; SN12C renal.
Experiment in all cases: NCI-60 one-dose screen, 48 h (100 = growth as untreated, 0 = no growth, -100 = all killed)
What all share (details): 10 µM unless noted

As for `OCCn1cc(-c2nc3ccc4[nH]ncc4c3c3c2CCCC3)cn1`, the growth in the experiment on SK-MEL-2 melanoma is 43.3%; with EKVX NSCLC it was 32.8%; with UO-31 renal it was 22.3%; in the experiment on TK-10 renal, 16.5%; with ACHN renal it was 16.3%; in the experiment with CAKI-1 renal, 1.75% (active). Besides, the growth in the experiment on A498 renal is -3.55% (active); with CCRF-CEM leukemia it was 48.4%; in the experiment with MOLT-4 leukemia, 31.2%; in the experiment with SR leukemia, -3.53% (active); in the experiment with RPMI-8226 leukemia, 31.4%; with OVCAR-8 ovarian it was 44.7%. For the same compound, the growth in the experiment with OVCAR-5 ovarian was 97.8%; with OVCAR-4 ovarian, 64.2%; with SK-OV-3 ovarian it was 14.6%; in the experiment on IGROV1 ovarian it was 52%; with OVCAR-3 ovarian, 58.8%; with HS 578T breast it was 21.6%.
As for `O=C(CSc1nc2sc3c(c2c(=O)n1-c1ccc(Cl)cc1)CCCC3)NNC(=O)c1ccc(Br)cc1`, the growth in the experiment with SK-MEL-2 melanoma is 99.1%; in the experiment with EKVX NSCLC, 60.9%; with UO-31 renal, 62.3%; in the experiment with TK-10 renal it was 139%; with ACHN renal it was 91.2%; with CAKI-1 renal it was 71.4%. Besides, the growth in the experiment on A498 renal was 127%; in the experiment with CCRF-CEM leukemia it was 61.2%; in the experiment on MOLT-4 leukemia, 73.2%; in the experiment with SR leukemia it was 34.4%; in the experiment on RPMI-8226 leukemia, 81.3%; in the experiment on OVCAR-8 ovarian, 34.3%. The growth in the experiment on OVCAR-5 ovarian was 58.8%; in the experiment with OVCAR-4 ovarian, 64%; in the experiment with SK-OV-3 ovarian, 80.8%; with OVCAR-3 ovarian, 112%; in the experiment with HS 578T breast, 56.7%; in the experiment with NCI/ADR-RES ovarian, 66%.
Regarding `CCOc1ccccc1[C@H]1C(C(=O)c2ccc(Cl)cc2)C2(N[C@@H]1c1ccccc1)C(=O)Nc1ccc(Cl)cc12` (stereo partly drawn), the growth in the experiment on SK-MEL-2 melanoma was -11.2% (active); in the experiment on EKVX NSCLC, 21.5%; in the experiment with UO-31 renal it was 16.7%; with TK-10 renal, 61.4%; with ACHN renal, 22.4%; with CAKI-1 renal, 18.5%. Besides, the growth in the experiment on A498 renal was 80.9%; with CCRF-CEM leukemia, 26.2%; with MOLT-4 leukemia it was -23.4% (active); with SR leukemia, -28.3% (active); in the experiment with RPMI-8226 leukemia it was 21.1%; in the experiment on OVCAR-8 ovarian, 45%. In addition, the growth in the experiment with OVCAR-5 ovarian is 46.2%; with OVCAR-4 ovarian it was 22.5%; in the experiment on SK-OV-3 ovarian it was 42.8%; in the experiment on IGROV1 ovarian, 22.2%; with OVCAR-3 ovarian it was 27%; with HS 578T breast it was 49%. Besides, in the experiment with NCI/ADR-RES ovarian, the growth is 12.6%.
For the compound `CN(C)c1nc(NCCNS(=O)(=O)c2ccc(C(=O)/C=C/c3ccccc3)cc2)nc(N2CCOCC2)n1`, the growth is 97.6% in the experiment with SK-MEL-2 melanoma; 77.6% with EKVX NSCLC; 70.9% in the experiment on UO-31 renal; 108% in the experiment with TK-10 renal; 87% in the experiment on ACHN renal; 68.5% in the experiment on CAKI-1 renal. For the same compound, the growth with A498 renal was 77.2%; in the experiment on CCRF-CEM leukemia, 55.1%; in the experiment with MOLT-4 leukemia it was 13.9%; in the experiment on SR leukemia, -42.7% (active); with RPMI-8226 leukemia, 0.0245% (active); in the experiment on OVCAR-8 ovarian, 83.4%. Moreover, the growth was 93.6% in the experiment on OVCAR-5 ovarian; 88.3% in the experiment on OVCAR-4 ovarian; 97.7% with SK-OV-3 ovarian; 80.5% in the experiment on IGROV1 ovarian; 111% with OVCAR-3 ovarian; 76.1% in the experiment on HS 578T breast. The growth with NCI/ADR-RES ovarian is 82.4%.
For the compound `CC1=C(C(=O)Nc2ccccc2)C(c2ccc3ccccc3c2)n2c(nc3ccccc32)N1` (stereo not drawn), the growth was 106% in the experiment on SK-MEL-2 melanoma; 14.4% in the experiment on SN12C renal; 75% with UO-31 renal; 116% with TK-10 renal; 52.7% in the experiment on ACHN renal; 60.9% in the experiment with CAKI-1 renal. The growth in the experiment on A498 renal was 134%; with MOLT-4 leukemia it was 12.7%; in the experiment with SR leukemia, 38.4%; in the experiment on RPMI-8226 leukemia, 40.8%; in the experiment on OVCAR-8 ovarian, 6.23% (active); in the experiment on OVCAR-5 ovarian it was 97.9%. Also, the growth with OVCAR-4 ovarian was -35.4% (active); in the experiment on SK-OV-3 ovarian, 107%; with IGROV1 ovarian, 67.4%; with OVCAR-3 ovarian it was -21.9% (active); with HS 578T breast, 40.3%; in the experiment on NCI/ADR-RES ovarian it was 41.4%.
Take `Clc1ccc(-c2nc3ccc(-c4nnc(SCc5ccccc5)o4)cc3[nH]2)cc1`: the growth was 75.3% in the experiment with SK-MEL-2 melanoma; -57.9% (active) in the experiment with SN12C renal; 49.3% in the experiment with UO-31 renal; 90.6% in the experiment on TK-10 renal; 45% in the experiment on ACHN renal; 112% in the experiment with A498 renal. The growth with CCRF-CEM leukemia was 34.1%; in the experiment on MOLT-4 leukemia it was 27.7%; in the experiment with SR leukemia it was 23.3%; with RPMI-8226 leukemia, 27.7%; in the experiment with OVCAR-8 ovarian, 8.94% (active); with OVCAR-5 ovarian, 32.4%. For the same compound, the growth is 3.57% (active) in the experiment with OVCAR-4 ovarian; 83.1% in the experiment with SK-OV-3 ovarian; 27.1% with IGROV1 ovarian; -1.55% (active) in the experiment on OVCAR-3 ovarian; 48.7% in the experiment with HS 578T breast; -9.86% (active) in the experiment on NCI/ADR-RES ovarian.
`O=C(Cc1c(-c2ccccc2[N+](=O)[O-])n(-c2ncnc3c2c(-c2ccccc2)c(-c2ccccc2)n3Cc2ccccc2)[nH]c1=O)c1ccc(Cl)c(Cl)c1`: the growth in the experiment with SK-MEL-2 melanoma was -22.4% (active); in the experiment with SN12C renal, 12.6%; in the experiment on UO-31 renal it was 41.7%; in the experiment on TK-10 renal it was 38.5%; with ACHN renal it was 25.4%; in the experiment on CAKI-1 renal, 9.03% (active). Moreover, the growth in the experiment with A498 renal is 56.1%; in the experiment with CCRF-CEM leukemia, 13.2%; in the experiment on MOLT-4 leukemia, 24.1%; in the experiment on SR leukemia, 14.2%; in the experiment with RPMI-8226 leukemia, -3.03% (active); in the experiment on OVCAR-8 ovarian it was 25.5%. For the same compound, the growth in the experiment on OVCAR-5 ovarian is 55.1%; in the experiment with OVCAR-4 ovarian, 19.2%; in the experiment on SK-OV-3 ovarian it was 39.3%; in the experiment with IGROV1 ovarian it was 25.2%; in the experiment with OVCAR-3 ovarian, 14.2%; in the experiment on HS 578T breast, 22%. Further, in the experiment with NCI/ADR-RES ovarian, the growth was 50.7%.
Consider `CN(C)c1nc(NCCNS(=O)(=O)c2ccc(C(=O)/C=C/c3ccc(F)cc3)cc2)nc(N2CCOCC2)n1`, for which the growth in the experiment with SK-MEL-2 melanoma was 62.2%; in the experiment on SN12C renal, 64.3%; with UO-31 renal it was 60.1%; in the experiment on TK-10 renal it was 72.2%; with ACHN renal, 78.6%; with CAKI-1 renal it was 57.3%. Also, the growth was 86.5% with A498 renal; 22.5% in the experiment with CCRF-CEM leukemia; -6.53% (active) in the experiment on MOLT-4 leukemia; -25.7% (active) with SR leukemia; -28.4% (active) in the experiment with RPMI-8226 leukemia; 42.3% in the experiment with OVCAR-8 ovarian. In addition, the growth in the experiment on OVCAR-5 ovarian was 96%; with OVCAR-4 ovarian it was 64.5%; in the experiment on SK-OV-3 ovarian, 82.5%; with IGROV1 ovarian, -44.9% (active); in the experiment with OVCAR-3 ovarian, 64.1%; in the experiment on HS 578T breast, 73.5%. Besides, the growth with NCI/ADR-RES ovarian is 49.3%.
